“And” between values parts separate entries of the source, which are not always exact repeats. Equal entries are not always repeated. Where a structure was tested more than once in an assay, its records may differ in their call. The source made the active and inactive calls. How the source made its calls: active means hit-call score of the fitted dose curve at least 0.9, where 1 is the maximum; inactive means score below 0.9.
Each compound was assayed on Interleukin-8 (IL8), CXCL8 (gene 3576) (assay: BSK_3C_IL8: BioMAP Diversity Plus: 3C Assay for Interleukin-8 (IL8) Biomarker Activity (AID 2283020)). Conditions: primary human endothelial cells (HUVEC); actives raise or lower the signal.
Method: BSK_3C is a cell-based, multiplexed-readout assay that uses umbilical vein endothelium, a human vascular primary cell, with measurements taken at 24 hours after chemical dosing in a 96-well plate.BSK_3C_IL8 is an assay component measured in the BSK_3C assay. It measures IL-8 antibody related to regulation of gene expression using ELISA technology.Data from the assay component BSK_3C_IL8 was analyzed into 1 assay endpoint. This assay endpoint, BSK_3C_IL8, was analyzed with bidirectional fitting relative to DMSO as the negative control and baseline of activity. Using a type of binding reporter, gain or loss-of-signal activity can be used to understand changes in the signaling as they relate to the gene CXCL8. Furthermore, this assay endpoint can be referred to as a primary readout, because this assay has produced multiple assay endpoints where this one serves a signaling function. To generalize the intended target to other relatable targets, this assay endpoint is annotated to the cytokine intended target family, where the subfamily is interleukins.
The levels of cell surface (or secreted, indicated by the prefix "s") biomarker endpoints were measured by ELISA. Overt cytotoxicity to cells in confluent adherent cultures (all systems other than the BT system) was assessed by measuring total protein levels using sulforhodamine B (SRB) staining in parallel cultures at the time of biomarker measurements, indicated as SRB endpoints. For proliferation assays for adherent cell types, individual cell types are cultured at sub-confluence and relative cell numbers quantified by SRB staining at time points optimized for each system (48 h: 3C and CASM3C systems; 72 h: BT and HDF3CGF systems; 96 h: SAg system). SRB was performed by staining cells with 0.1% SRB after fixation with 10% TCA and reading wells at 560 nm.Viability and proliferation of PBMC (T cells) was quantified by Alamar Blue reduction for the SAg and BT systems. For PBMC viability (referred to as PBMC Cytotoxicity within the assay endpoint names), cells were plated (75,000/well in a 96-well plate) and then chemical samples added for 1 h before addition of activators, SEB and TSST-1 (20 ng/mL final concentration each). Cells were incubated for 90 h. Then, Alamar Blue (20 uL/well) (Invitrogen, Cat DAL1100) was added for 6 h, and the plates were read with a fluorescence microplate reader at 546/580 nm (excitation/emission). For PBMC proliferation, cells were plated and activated as above but incubated for only 16 h prior to addition of Alamar Blue. Plates were read after 6 h.
In the case of CC(C)CC(=O)CC(C)CC(C)C (stereo not given), the outcome was “inactive”.
For COC(=O)/C=C\C(=O)OC, the outcome was “inactive”.
In the case of Cc1cccnc1, the outcome was “inactive”.
For CCC[Si](OC(C)=O)(OC(C)=O)OC(C)=O, the outcome was “inactive”.
In the case of CN(C)c1ccc(C(c2ccccc2)c2ccc(N(C)C)cc2)cc1, the AC50 was 5.43 µM (active).
In the case of Cc1c(C(N)=O)cc([N+](=O)[O-])cc1[N+](=O)[O-], the outcome was “inactive”.
With CCCCCCCCCC/C=C/C1CC(=O)OC1=O (stereo not given) the outcome was “inactive”.
O=[N+]([O-])c1cc(S(=O)(=O)Nc2ccccc2)ccc1Nc1ccccc1 was tested, and the outcome was “inactive” and the AC50 was 30.7 µM (active).
With CCCCCCCCCCC1CO1 (stereo not given) the AC50 was 32.8 µM (active).
In the case of CN(C)Cc1cc(C(C)(C)C)c(O)c(C(C)(C)C)c1, the outcome was “inactive”.
In the case of C1CN(CCOCCN2CCOCC2)CCO1, the AC50 was 9.48 µM (active) and the outcome was “inactive”.
For Sc1nc2ccccc2s1, the outcome was “inactive”.
With CC[N+](CC)(CC(=O)Nc1c(C)cccc1C)Cc1ccccc1 (tested in a mixture with another compound) the outcome was “inactive”.
In the case of Oc1cccc2ccccc12, the outcome was “inactive”.
With CN(C)CCC(c1ccc(Cl)cc1)c1ccccn1 (stereo not given) the outcome was “inactive”.
For OC(C(F)(F)F)(C(F)(F)F)C(O)(C(F)(F)F)C(F)(F)F, the AC50 was 39.9 µM (active) and 45.7 µM (active).
With CC[N+](CC)(CC(=O)Nc1c(C)cccc1C)Cc1ccccc1 the outcome was “inactive”.
With CCCCC(CC)COC(=O)C=Cc1ccc(OC)cc1 (stereo not given) the AC50 was 30.8 µM (active) and 28.7 µM (active).
With CC(C)C1OCCN1CCOC(=O)NCCCCCCNC(=O)OCCN1CCOC1C(C)C (stereo not given) the outcome was “inactive”.
With Cc1cc(-n2nc3ccc(Cl)cc3n2)c(O)c(C(C)(C)C)c1 the outcome was “inactive”.
In the case of COc1ccccc1Oc1c(NS(=O)(=O)c2ccc(C(C)(C)C)cc2)nc(-c2ncccn2)nc1OCCO, the outcome was “inactive”.
In the case of COc1cc(CNC(=O)CCCC/C=C/C(C)C)ccc1O, the outcome was “inactive”.
COc1ccc(C(=O)c2ccccc2O)c(O)c1 was tested, and the outcome was “inactive” and the AC50 was 7.28 µM (active).
CCCCCCCCCCCCCCCCCC[N+](C)(C)C was tested, and the AC50 was 5 µM (active).
CCCCCCC(O)CCCCCCCCCCC(=O)OC (stereo not given) was tested, and the outcome was “inactive”.
In the case of O=C(C(=O)c1ccccc1)c1ccccc1, the outcome was “inactive”.
In the case of CCC(C)=NO, the outcome was “inactive”.

Source: PubChem BioAssay (EPA / NIEHS)
